Screening data deposited in PubChem by National Center for Advancing Translational Sciences (NCATS).
Rows were chosen to be rich in hits. Some 9.9% of all compounds tested hit in one or more screens of this group.
IL1B secr inh: inhibitors of inflammasome signaling (IL-1 beta secretion). THP-1 LPS/ATP IL-1B secretion, AlphaLISA, 16 h; stronger effect = lower value. activity change, % at 57.5 µM. 360,000 tested, 4.7% active; in the data active = activity change below about -50%; inconclusive = mostly about -30% to -49%; note: % is set by controls: 0 for no effect and ±100 for the full control effect
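Secreted IL-1B measured by AlphaLISA bead assay after 16 h compound exposure of THP-1 cells; compounds (final up to 57.5 uM) added 1 h before LPS (250 ng/mL) and ATP (1.25 mM) stimulation; lower signal means less secretion.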
MCF10A rerep: DNA re-replication induction in MCF 10a cells | MCF 10A DNA re-replication, Hoechst nuclear intensity, 48 h | Potency, µM (titrated, usually from 46.1 µM), for inactives: at the highest dose activity, positive = re-replication, usual class: activators | 350,000 tested, 2.9% active | AID 624296; note: potency is the fitted concentration of half-maximal effect; % of control where 0% means no effect; nearly all actives have a fitted effect of over 50% in size
SW480 rerep: induces DNA re-replication in SW480 colon adenocarcinoma cells. SW480 DNA re-replication, Hoechst DNA content imaging, 48 h. Potency, µM (doses to about 46.1 µM), for inactives: at the top dose re-replication activation, most hits filed as activators. 340,000 tested, 1.8% active; note: potency is the fitted concentration of half-maximal effect; % of control where 0% means no effect; nearly all actives have a fitted effect of over 55% in size
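Compounds, transferred as 23 nL by pin tool, were incubated with cells for 48 hr; DNA content per nucleus was then quantified by Hoechst staining and fluorescence plate imaging.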
KB-3-1 tox: kills parental KB-3-1 adenocarcinoma cells; KB-3-1 viability, CellTiter-Glo ATP luminescence, 72 h; Potency, µM (series often up to 46.1 µM), usual class: cytotoxic; AID 1347075; 400,000 tested, 1.4% active; note: potency is the fitted concentration of half-maximal effect; % is set by controls: 0 for no effect and ±100 for the full control effect; nearly all actives have a fitted effect of over 60% in size
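KB-3-1 parental drug-naive adenocarcinoma cells in DMEM/10% FBS, incubated 72 h at 37 C with pin-transferred compounds across a concentration series. Viability by CellTiter-Glo luminescence; concentration-response curves fitted after normalization.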
KB-V1 MDR tox: KB-V1 MDR subline cytotoxicity; KB-V1 MDR cells viability, CellTiter-Glo, 72 h; Potency, µM (highest dose often 46.1 µM), hits mostly cytotoxic; 400,000 tested, 3.4% active; AID 1347076; note: potency is the fitted concentration of half-maximal effect; % is set by controls: 0 for no effect and ±100 for the full control effect; nearly all actives have a fitted effect of over 60% in size
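In this primary screen, KB-V1 cells overexpressing P-gp are incubated with library compounds (lowest to highest concentration) for 72 h at 37 degrees C before a luminescent ATP viability read.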
* marks the source's active call; other numbers are inactive results; i = inactive; ? = inconclusive; · = no result given; ! = a repeat was not active. Unless noted, calls come from the whole dose curve; as a rule, active = well fitted curve in the direction sought with a large enough effect; inconclusive = small, poorly fitted or top-dose-only effect, or another doubt; inactive = no such curve, though single readings can be large; an effect the other way counts as inactive or inconclusive.

SMILES	IL1B secr inh	MCF10A rerep	SW480 rerep	KB-3-1 tox	KB-V1 MDR tox
c1ccc(-c2ccccc2OCCOCCN2CCCCC2)cc1	?	?	-0.7%	i	?
COc1ccc(-c2cc(NC=O)c3ncc(-c4cnn(C)c4)n3c2)cc1	0.0	·	·	?	18.4µM*
COc1ccc(C)cc1S(=O)(=O)NC(C)C(=O)Nc1ccc2c(c1)OCO2 (stereo not drawn)	1.4	4.6%	3.9%	i	i
CCN(CC)CCOC(=O)/C=C/c1ccccc1	-5.5	-0.5%	11.0%	i	i
CC(C)n1cc(CN2CCC(C(=O)Nc3ccc(Oc4ccccc4F)cc3)CC2)cn1	-3.9	7.8%	?	?	i
CCOC(=O)c1c(-c2ccccc2)oc2ccc(OCC(O)CN(C)C)cc12 (stereo not drawn)	-65.1*	5.4%	?	?	?
CC1CCN(c2nc(-c3cccnc3)nc3scc(-c4ccccc4)c23)CC1	80.6	?	2.6%	i	i
COc1ccc([N+](=O)[O-])cc1NS(=O)(=O)c1cccc(C(=O)OC2CCOC2=O)c1 (stereo not drawn)	23.4	21.8%	0.1%	i	i
CNc1nc(C)cc(C)c1S(=O)(=O)c1ccc(Cl)cc1	-14.2	2.9%	1.3%	i	i
Cc1ccc(NC(=S)N2CCn3cccc3C2c2cccnc2)cc1 (stereo not drawn)	-13.4	0.4%	-1.9%	i	?
O=C1NC(Cc2ccc(O)cc2)c2nc3ccc(Br)cc3c(=O)n2-c2ncccc21 (stereo not drawn)	21.1	·	·	i	i
CC1(c2ccc3ccccc3c2)NC(=O)N(CC(=O)Nc2cccc(S(=O)(=O)N3CCOCC3)c2)C1=O (stereo not drawn)	?	?	8.7%	?	i
COCCNC(=S)NC(=O)CC12CC3CC(CC(C3)C1)C2	1.7	-36.7%	22.5%	i	16.4µM*
CN(CC(=O)Nc1ccccc1Cl)C(=O)CSC(=S)N1CCCC1	1.8	0.1%	-88.9%	i	i
N#CNc1nc(O)cc(=O)[nH]1	8.1	-2.2%	-3.1%	i	i
COc1cc(Cn2c(N)c(C#N)c3nc4ccccc4nc32)cc(OC)c1	-9.5	4.61µM*	8.2µM*	i	i
O=C(N/N=C\C=C\c1ccc2c(c1)OCO2)c1ccc(F)cc1	-16.4	?	-18.6%	i	i
COc1ccc(CN2C(=O)C(CC(=O)NCc3cccs3)CC(C(=O)N(C)C)=C2C)cc1 (stereo not drawn)	-8.8	·	·	i	i
COc1cccc(/C=C/C(=O)c2ccc3c(c2)OCO3)c1OC	-19.7	?	?	?	23.1µM*
O=C(Nc1ccc(F)cc1)c1cc(-c2ccncc2)nc2c(Cl)cccc12	-11.2	?	20.1%	i	?
CCOc1ccc(OCCSc2nc(N)cc(=O)[nH]2)cc1	0.0	-2.1%	-13.8%	?	i
O=C(N/N=C/c1cccs1)c1n[nH]c2c1CCC2	25.4	8.2µM*	11.6µM*	5.8µM*	?
O=C(CCCOc1ccc(Cl)cc1Cl)N/N=C/c1cccc([N+](=O)[O-])c1	-4.6	?	0.5%	i	i
CC1(/[N+]([O-])=C/c2ccc(F)cc2)CCCCC1=O (stereo not drawn)	-27.5	-0.3%	-10.0%	i	i
Clc1ccsc1-c1csc(-c2cccnc2)n1	13.4	25.9%	?	20.6µM*	?
SMILES	IL1B secr inh	MCF10A rerep	SW480 rerep	KB-3-1 tox	KB-V1 MDR tox
COc1ccc(C2=NOC(C(=O)NC3CCCCC3)C2)cc1OC (stereo not drawn)	11.0	-2.2%	-8.9%	i	16.4µM*
OC[C@@H]1CN(CCN2CCOCC2)C[C@H](n2cnc3c(NC4CCCC4)ncnc32)O1	22.2	·	·	i	i
Cc1nc(N(C)Cc2ccccc2)c2nnn(Cc3ccccc3)c2n1	-24.3	1.6%	-21.6%	i	i
O=C(c1cc(N2C(=O)C3C4CCC(C4)C3C2=O)ccc1Cl)N1CCN(c2ccc(F)cc2)CC1 (stereo not drawn)	-0.2	?	-2.1%	?	2.59µM*
COc1ccc(OCCn2c(CCNC(=O)C3CCCCC3)nc3ccccc32)cc1	·	·	·	i	i
CC(=O)Nc1cccc(-c2cnc(N)c(C(=O)c3cccnc3)n2)c1	-98.7*	?	24.8%	?	i
COCC(C)NC(=O)c1nn(Cc2ccccc2)c(=O)c2ccccc12 (stereo not drawn)	21.7	0.8%	-2.4%	i	i
COc1cccc(-c2cc(C(=O)N3CC4(C)CC3CC(C)(C)C4)no2)c1 (stereo not drawn)	-7.5	?	0.3%	i	14.6µM*
O=C(NCc1ccccc1)c1cc(C2CCCCN2C(=O)c2ccc3c(c2)CCO3)on1 (stereo not drawn)	-8.9	·	·	i	i
CN1C(=O)Cc2cc(S(=O)(=O)CCC(=O)Nc3ccc(Cl)cc3)ccc21	·	·	·	i	i
CCOC(=O)C1=CCN(S(=O)(=O)c2cccc(Cl)c2)C1c1ccccc1 (stereo not drawn)	54.5	·	·	i	18.4µM*
CN1CCN(C(=O)c2ccc3c(c2)N(Cc2ccc(F)cc2)C(=O)c2ccccc2S3=O)CC1 (stereo not drawn)	-14.3	-0.6%	-2.3%	i	i
O=C(CCCN1C(=O)/C(=C/c2ccccc2Cl)SC1=S)Nc1ccccn1	-81.4*	?	8.5%	i	?
Cc1ccccc1OCC(=O)N/N=C/c1ccc([N+](=O)[O-])o1	7.6	23.1µM*	1.16µM*	i	i
Cc1ccc(N2CCN(C(=O)c3cccc([N+](=O)[O-])c3)CC2)cc1Cl	?	-6.4%	-15.0%	i	i
COc1ccc(NC(=O)CC2C(=O)N(C)C(=S)N2CCc2ccc(F)cc2)cc1 (stereo not drawn)	-64.1*	7.8%	-2.2%	?	?
COc1cc(-c2nnc(SCc3ccccc3Cl)o2)cc(OC)c1OC	-58.8*	20.6µM*	-4.0%	i	2.31µM*
CCCCN(CCCC)c1nc(OC)nc(-n2nnc(C(C)=O)c2C)n1	-0.9	?	-2.7%	i	i
O=C(Nc1nc2cc3c(cc2s1)OCO3)C1=COCCO1	23.5	?	16.4µM*	6.51µM*	i
CCc1cccc(NS(=O)(=O)c2ccc3c(c2)oc(=O)n3C)c1	0.0	5.6%	-6.4%	?	4.61µM*
COc1cc(C#CC#CCN2CCCCC2)ccc1O	-21.8	?	?	i	10.3µM*
Cc1cc(/C=N/n2cnnc2)c(C)n1-c1ccc(OCc2ccc(Cl)cc2Cl)cc1	-80.2*	1.46µM*	14.1%	7.31µM*	5.17µM*
C=Cc1ccc(Cn2c(C)c(C(=O)NCc3ccc(Cl)c(Cl)c3)sc2=O)cc1	-15.3	·	·	?	?
COc1ccc(/C=C/C(=O)NCCN=C2NS(=O)(=O)c3ccccc32)cc1	-17.2	-23.5%	-16.4%	i	i
O=c1c2ccccc2nc(/C=C/c2cc(Br)ccc2O)n1CCO	-97.7*	14.6µM*	?	?	?
CC(C)(C)c1ccc(OCCC(=O)OCC(=O)NC2CCCCC2)cc1	-5.6	7.8%	-6.8%	i	i
CC(OC(=O)C1CCN(S(=O)(=O)c2ccc(C(C)(C)C)cc2)CC1)C(=O)N1CCOCC1 (stereo not drawn)	2.8	?	0.9%	i	16.4µM*
Cc1ccc(NC(=O)c2ccc3nc[nH]c3c2)nc1	8.4	?	23.8%	?	i
O=c1oc2ccccc2cc1-c1cn2ccccc2n1	26.9	?	?	i	?
